# Results: the supplement of paper PMC11417369
# ± gives the standard deviation of the averaged measurements. The full ranking holds about 25,000 sequences; the median of “ln(normalized median fluorescence intensity)” is about 8.9, and the highest 2% start at about 10. Only a selection was taken, and the highest values are over-represented in it overall.
# Test system: PfAP2-LT AP2 domain (GST-tagged)
# Assay: gcPBM binding intensity (ln(normalized median fluorescence intensity)); higher = stronger DNA binding
# Procedure, shortened: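 GST-tagged P. falciparum DNA-binding domains produced in E. coli were incubated for 1 h on an Agilent 4 × 180k array of primer-extended double-stranded 36-bp intergenic genomic probes with negative controls. Binding intensity is the highest Masliner-normalised natural-log median intensity across replicate spots of either probe orientation, with bound protein detected by Alexa488 anti-GST antibody at 488 nm.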
row,Sequence,gcPBM binding intensity (ln)
1,CATATACACCAACACACACACACACCCACAAAAAAA [CACACA_site496],10.1 ± 0.27
2,AAAATTCATATATACACACACGCACATATATATATA [CACACA_site90],9.71 ± 0.21
3,CAAAAATAACGAGTCAAACACACATATATATATATA [CACACA_site2038],9.86 ± 0.3
4,TATAAACACCCATATAAACACACATACATACATACA [CACACA_site8791],9.51 ± 0.33
5,GATACATAGAAACACACACACATACATATATACATA [CACACA_site3438],9.92 ± 0.26
6,GTAAAAAAATAGCACACACACAAAAACACGCACAAA [CACACA_site6723],10.1 ± 0.23
7,AAAAAAAAAAGAAACACACACATATATATATAGAAT [CACACA_site1777],9.44 ± 0.39
8,TATAAATAAAAACACACACACACATATATATATATA [CACACA_site2268],10.2
9,TTTCCCATAGGAAAAACACACATATATTATATATAA [CACACA_site1981],8.57 ± 0.4
10,AATAAAATATAATAATTAATATATATATATATATAA [GTGCAC_negctrl_site457],8.65 ± 0.45
11,CATATATATATATATTGTACAAGATTGTTTTTTTAT [XGTACX_site3913],8.79 ± 0.3
12,CGCATACACCAACACACACACACATATATATATATA [CACACA_site635],9.96 ± 0.48
13,AAGAGTTTGAAGTTTGCACACTACGTTAAAAATAAA [CACACA_site3939],8.72 ± 0.59
14,AAAACAAAAGAATTCACACATATATATATATATATA [CACACA_site4777],10.1 ± 0.16
15,TAATTATGCCAACACACACACACACCCAACTAAAAA [CACACA_site8823],9.965 ± 0.092
16,TATAAACACCCATATAAACACACATATAAACCAACA [CACACA_site8790],9.31 ± 0.28
17,ATAATCCACAAGCACACACACACACCCATATATATA [CACACA_site1268],10.1 ± 0.35
18,AAAATTATATGTAATTGTACGGAATTATATACGCAA [XGTACX_site2048],8.72 ± 0.41
19,AAAAAAAAAATATACACACACATATAAATATAAATA [CACACA_site7574],9.34 ± 0.42
20,TATAGATACAGATACACACACACACCGACATATATA [CACACA_site5832],10 ± 0.22

row,Sequence,gcPBM binding intensity (ln)
1,CACCCCCACAGACACACACACACACCCATATATATA [CACACA_site364],10.45 ± 0.042
2,AAAAAAAAAAAAAAAACACACATACATACATACATA [CACACA_site6125],9.26 ± 0.41
3,ATATAAATAAATACAACACACATGTCATATCTAAAT [CACACA_site7533],9.12 ± 0.39
4,AGCACAAGCACAAGCACACATTTATATATAAATACA [CACACA_site4642],9.1 ± 0.47
5,TACATACATACATACACACACATATAGATTTATATA [CACACA_site6999],9.48 ± 0.28
6,TATATCTCATAGTATACACACACACCCACCCACATA [CACACA_site8513],9.9 ± 0.23
7,AAAAAGAAAAAAAAATGTACATAAAGTCTAATGATA [XGTACX_site4781],8.78 ± 0.49
8,TCGTCTCTTCTTGTTCTGTTTTAGAAGGCTATATAT [CACACA_negctrl_site180],8.88 ± 0.44
9,CATATACATACACATACACACATACACCCATACACA [CACACA_site8514],9.68 ± 0.29
10,AAAAAAAAAAAAAACACACACAACACCCATACCTTA [CACACA_site3621],9.79 ± 0.057
11,AGATATAAGAAAAGCACACACACACTAGAAAAAAAA [CACACA_site5559],9.92 ± 0.33
12,CATATACATATATGTAGTACGTGTTCTTCTATATGA [XGTACX_site8344],8.84 ± 0.44
13,ACAAGACAGATATATACACACATACATACATACATA [CACACA_site7472],9.43 ± 0.37
14,CACACCCACCAACACACACACACACCCACCCATATA [CACACA_site366],10.3 ± 0.12
15,CATACACCCATACATACACACATACATACACCCATA [CACACA_site5124],9.56 ± 0.31
16,TAAACATACATATACACACACACACCCACACCCACA [CACACA_site492],10.3 ± 0.18
17,TATATATATATATATACACACACACTAATAAAAAAA [CACACA_site8426],9.65 ± 0.057
18,ATAAATAAAAAACACACACACACACCCAAAAAAAAA [CACACA_site2624],9.88 ± 0.3
19,CAAAGGGAAATTAACACACACATATATATATATATA [CACACA_site2453],10.3 ± 0.2
20,TTCCCCCCCAGACACACACACACATACATACCACAT [CACACA_site2305],11.1 ± 0.77

row,Sequence,gcPBM binding intensity (ln)
1,ATTATGCTACAAGGAGAACACACAATTGCCACTTTT [CACACA_site8673],9.1 ± 0.46
2,GTAGACTGAAACCACACACACATATATAAATATATT [CACACA_site6433],9.68 ± 0.38
3,TTTTTTTTTTTTTTTTGTACACATAATATGAATAAT [XGTACX_site2661],8.57 ± 0.32
4,AAAATAAAATAAAACACAAAAAAATAAAACAAAATA [CACACA_negctrl_site16],8.87 ± 0.49
5,TAAACAGACATACATACACACATACATACAGACATA [CACACA_site6997],9.61 ± 0.37
6,CATAAAATATAAAACACACACACATATATATATATA [CACACA_site223],10.1 ± 0.28
7,CACCCACACCAACACACACACATATATAATATATAT [CACACA_site595],9.88 ± 0.33
8,ATGTAGAGTAATAGTTGTACAAGGTGTATATCTCAT [XGTACX_site6370],9.29 ± 0.57
9,TTACAAAAAAATAATTGTACATACAATTTCTGTTAT [XGTACX_site877],8.71 ± 0.45
10,CAAGAAAAGAAACACACACACATATATATATATATA [CACACA_site3881],10.4 ± 0.28
11,AAAAAAAACAAACACACACACAAATATTTATATATT [CACACA_site436],9.63 ± 0.22
12,AAAGGGGATATATGAACACACAAAAAAAAAATATAT [CACACA_site2896],9.13 ± 0.68
13,TATATTATTTTATATTGTACATACCAAATATTATAT [XGTACX_site1693],8.68 ± 0.41
14,AACACAATAAAAATTAAAAATGTTAAGTAAATATAA [GTGCAC_negctrl_site60],8.68 ± 0.52
15,CATACCTATAGACACACACACACACGCACGCACAAA [CACACA_site6374],10 ± 0.18
16,ATAAAAAAAGGACACACACACATATATATATATATA [CACACA_site5662],10.46 ± 0.05
17,TTGAAGGTGGCAATGTGTACATAGAATAACCAGTGC [XGTACX_site4738],9.15 ± 0.54
18,CACGCATACGGACACACACACACACCGATATATATA [CACACA_site4521],9.89 ± 0.33
19,TTCAAAGGGAAATTAACACACACATATATATATATA [CACACA_site8777],9.71 ± 0.2
